# Hits are enriched below; roughly 0.34% of the tested compounds scored in any of these assays.
# Epigenetic reg: derepresses silenced GFP reporter in murine cells. murine LDR cells, GFP reporter derepression, 30 h. Potency, µM (titrated, usually from 53.9 µM), for inactives: top-dose GFP activation, actives largely listed as activators. actives 0.2% (n = 280,000). AID 1865; note: % of control where 0% means no effect; nearly all actives have a fitted effect of over 60% in size
#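 Readout is the number of GFP-expressing murine LDR cells, counted by cytometry following washing. Cells were treated with compound for 30 h at 37 C; the stably integrated CMV-GFP locus is normally silent.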
# Vif-APOBEC3G blk: blocks the Vif interaction with human APOBEC3G. Potency, µM (series often up to 46.1 µM), inactives show at the highest dose activity, negative = active, usual class: inhibitors. Q9HC16. actives 0.076% (n = 410,000). HeLa A3G-eYFP + Vif (tagged APOBEC3G with the HIV-1 protein that degrades it), YFP fluorescence, overnight; note: % is set by controls: 0 for no effect and ±100 for the full control effect; nearly all actives have a fitted effect of over 60% in size
# Target sequence (Q9HC16 whole entry, looked up): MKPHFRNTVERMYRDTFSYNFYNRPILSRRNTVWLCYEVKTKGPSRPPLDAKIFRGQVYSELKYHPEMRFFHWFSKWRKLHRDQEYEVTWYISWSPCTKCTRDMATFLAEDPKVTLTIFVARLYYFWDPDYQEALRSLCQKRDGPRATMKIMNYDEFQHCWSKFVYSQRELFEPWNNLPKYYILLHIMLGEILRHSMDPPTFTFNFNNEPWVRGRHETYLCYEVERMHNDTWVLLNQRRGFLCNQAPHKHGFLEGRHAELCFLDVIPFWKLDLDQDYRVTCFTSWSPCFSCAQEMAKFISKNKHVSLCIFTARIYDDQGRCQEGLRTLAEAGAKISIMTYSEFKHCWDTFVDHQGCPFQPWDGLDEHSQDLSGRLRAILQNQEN
#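 HeLa cells stably expressing Vif and C-terminally eYFP-tagged A3G, seeded overnight at 37 deg C, then exposed to compound by pintool overnight at 37 deg C. Rise in yellow fluorescence (Ex 488/Em 500-530, Acumen) marks blocked Vif-driven A3G degradation.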
# Vif-A3F inh: inhibitors of Vif-A3F interaction; HeLa A3F-eYFP + Vif (tagged APOBEC3F with the HIV-1 protein that degrades it), YFP fluorescence increase; Potency, µM (series often up to 46.1 µM), for inactives: at the highest dose activity, negative = active; actives 0.2% (n = 390,000); AID 602313; note: % of control where 0% means no effect; nearly all actives have a fitted effect of over 65% in size
#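 HeLa cells stably expressing A3F-eYFP plus Vif, plated and incubated overnight at 37 deg C, then exposed to compounds overnight at 37 deg C. Blocked degradation read as raised yellow fluorescence (Ex 488/Em 500-530).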
# Active calls of the source: *; u = inconclusive; x = no result shown. Calls come from the whole dose curve; as a rule, active = well fitted curve in the direction sought with a large enough effect; inconclusive = small, poorly fitted or top-dose-only effect, or another doubt; inactive = no such curve, though single readings can be large; an effect the other way counts as inactive or inconclusive. Potency is the fitted concentration of half-maximal effect.
SMILES,Epigenetic reg,Vif-APOBEC3G blk,Vif-A3F inh
CCc1ccc(C(=O)NC(=S)Nc2ccc(N3CCOCC3)cc2)cc1,-3%,1%,10µM*
Cc1ccc(O)c(NC(=O)c2cc(-c3ccccc3Cl)on2)c1,x,-5%,u
COc1ccc(-c2cc(C(=O)N/N=C/c3ccc(OC)c(OC)c3)[nH]n2)cc1,-6%,x,x
COC(=O)c1ccc(NC(=O)CC2C(=O)N(c3cccc(OC)c3)C(=O)N2Cc2cccc(OC)c2)cc1 (stereo not given),0%,0%,2%
COc1ccc(C(=O)N/N=C/c2ccc(OC)c(CSc3ccccn3)c2)cc1,-3%,2%,4%
COc1ccccc1CNC(=O)c1cc(Sc2cccc(Cl)c2)nc2ccccc12,2%,9%,-6%
O=C1/C(=C\c2cccc(O)c2)SC(=S)N1Cc1ccccc1,x,-14%,-15%
N#CC(C#N)=C1C=CC=CN1/C(=C\c1ccco1)C(=O)c1ccc(Br)cc1,u,-23%,u
CCN1/C(=C/C=C2/SC(=Nc3cccc4ncccc34)N(C)C2=O)Sc2ccccc21,x,-22%,3.5µM*
CS(=O)(=O)N1CCN(/[N+]([O-])=N/Oc2ccc([N+](=O)[O-])cc2[N+](=O)[O-])CC1,x,-10%,x
C=C[C@H]1CN2CCC1C[C@@H]2C(O)c1ccnc2ccc(OC)cc12 (stereo not given in full),x,-2%,x
CCOC(=O)c1cc(S(=O)(=O)Nc2ccccc2OCC)[nH]n1,-2%,1%,1%
Cc1cnc2ccc(I)cc2c1/C=C/c1ccc(N(C)C)cc1,x,-28%,x
CCCCCCCC/C=C\CCCCCCCC(=O)NCCc1ccc(O)c(O)c1,u,-26%,-8%
Cc1c2ccccc2nc2c(F)c(N(C)C)c(F)c(F)c12,10%,u,25µM*
CC(C)Oc1ccc(C(=O)Nc2ccc(-c3nc4ccccc4s3)cc2)cc1,6%,4%,1%
COc1ccccc1NC(=O)c1sc2ncn(CC(=O)Nc3ccccc3)c(=O)c2c1C,x,-3%,25µM*
Nc1ccccc1/C=C/c1ccnc2ccccc12,x,13µM*,x
N=C1/C(=C/c2coc3ccccc3c2=O)C(=O)N=C2SC(c3ccco3)=NN12,2%,-2%,u
Cc1ccc(/C=C(\C#N)C(=O)Nc2cccc(Br)c2)o1,3%,x,x
Cc1ccc(N(CC(=O)Nc2cc(C)ccc2C)S(=O)(=O)c2c(C)noc2C)cc1,1%,-3%,-1%
Cc1nc2n(c(=O)c1CCN1CCC(c3noc4cc(F)ccc34)CC1)CCC[C@@H]2O,x,2%,x
O=C(O)c1cccc(-n2cccc2C=C2C(=O)c3ccccc3C2=O)c1,4%,0%,-4%
O=C(O)CSc1cccc2cccnc12,18µM*,0%,u
Cc1cc(C(=O)N/N=C/c2ccncc2)c(C)o1,0%,1%,10%
SMILES,Epigenetic reg,Vif-APOBEC3G blk,Vif-A3F inh
Cc1ccc(S(=O)(=O)c2cc3ccccc3oc2=Nc2ccc3c(c2)OCCO3)cc1,1%,1%,-2%
COc1ccc(C2CC(=O)Nc3c2c(C)nn3-c2nncc(-c3ccc(C)cc3)n2)c(OC)c1OC (stereo not given),1%,x,x
CCN(CC)C(=O)CSc1nc(-c2cccs2)cc(-c2cccs2)c1C#N,35µM*,-1%,x
CCOC(=O)N1C(COCc2ccccc2)C=CCS1(=O)=O (stereo not given),x,-2%,x
COc1ccc(OC)c(CNS(=O)(=O)c2c(C(=O)N3CCCCCC3)c(C)n(C)c2C)c1,0%,-1%,2%
Cc1cc2cc(C#N)c(SCC(=O)Nc3nonc3C)nc2cc1C,x,u,10µM*
CCCC(=O)NC(c1ccc(C)cc1)c1ccc2cccnc2c1O (stereo not given),x,-25%,1%
Cc1nc2ccc(NC(=O)c3ccc(Cl)c(S(=O)(=O)N(C)c4ccccc4)c3)cc2s1,-2%,u,u
CC(C)NC(=O)c1ccc2c(c1)nc1n2CCCCC1,3%,1%,-8%
N#Cc1c(C(F)(F)F)cc(-c2cccs2)nc1SCC(=O)Nc1cccc(Br)c1,10µM*,u,u
CC1Cc2ccccc2N1S(=O)(=O)c1nnc(NC(=O)c2cccc(F)c2)s1 (stereo not given),u,-7%,-5%
CC(C)[C@H]1COCCS(=O)(=O)N1Cc1cccc([N+](=O)[O-])c1,x,0%,x
O=C(Nc1nccs1)c1cccc(N2C(=O)c3cccc4c([N+](=O)[O-])ccc(c34)C2=O)c1,13µM*,u,u
O=C1C(Cl)=C(NCCc2ccccc2)C(=O)c2ccccc21,x,13µM*,8.9µM*
Oc1ccccc1Nc1nc2ccccc2n2nnnc12,13µM*,x,x
Cc1ccc(/C=C(\C#N)C(=O)Nc2ccc(Br)cc2)o1,22µM*,x,x
O=C(CSc1nc2ccccc2s1)c1cc2ccccc2o1,10%,u,25µM*
Cc1ccc2nccc(/C=C/c3ccc(N(C)C)cc3)c2c1,x,3.5µM*,x
CCCN1C(=O)/C(=C/c2ccncc2)SC1=S,-3%,1%,-2%
COc1cc(OC)cc(C(=O)N/N=C(\C)CC(=O)Nc2ccccn2)c1,x,3.5µM*,-3%
O=[N+]([O-])c1ccc(NN=Cc2ccccc2)nc1,x,-7%,-6%
COc1cccc(CNC(=O)c2ccc(-c3nc(CS(=O)(=O)c4ccccc4)c(C)o3)cc2)c1,-2%,3%,-6%
Cc1cnc2ccccc2c1/C=C/c1ccc(N(C)C)cc1,x,-15%,x
CCOC(=O)c1sc2ccccc2c1S(=O)(=O)Nc1c(C)cccc1C,1%,-3%,-6%
Cc1ccc(C(=O)NCc2ccco2)cc1[N+](=O)[O-],1%,-1%,-12%
SMILES,Epigenetic reg,Vif-APOBEC3G blk,Vif-A3F inh
N#C/C(=C\c1ccc(N2CCCCC2)o1)C(N)=O,7%,u,u
CN(C)CCNc1ccc2ncn3c4ccc(O)cc4c(=O)c1c23,x,u,25µM*
CCCCN1C(=O)/C(=C/C=C2/CC(C)(C)CN2C)SC1=S,14µM*,3.5µM*,u
Cn1c(=O)c2c(-c3ccccc3)n3c(c2n(C)c1=O)C(c1cccc([N+](=O)[O-])c1)Nc1ccccc1-3 (stereo not given),-5%,-4%,-1%
CN1CCC(OC(=O)c2ccc(Cl)cc2Cl)CC1,0%,3%,-6%
COc1ccc(NC(=O)c2sc3nc(-c4cccnc4)ccc3c2N)cc1OC,7.1µM*,u,5.6µM*
Cn1nnnc1SCCCNCc1cc(Br)ccc1OCc1ccccc1F,-2%,4%,-20%
COc1ccccc1NC(=O)Cn1cnc2sc(C(=O)Nc3cc(OC)c(OC)c(OC)c3)c(C)c2c1=O,x,-1%,-11%
COc1ccc(-n2c(O)c(/C=N/NS(=O)(=O)c3cc(C)ccc3C)c3ccccc3c2=O)cc1OC,7%,6%,u
CCOC(=O)N1CCC(NC(=O)c2cnn(-c3ccc(F)cc3)c2-n2cccc2)CC1,-1%,0%,-3%
CC(=O)Nc1nonc1-c1nnc(SCC(=O)Nc2cc(C)ccc2C)n1-c1ccccc1,2%,-4%,3%
